Results reported in PubChem BioAssay AID624296 (National Center for Advancing Translational Sciences (NCATS), 2012).
Hit rate of the full screen: of about 350,000 compounds, about 9,900 (2.8%) were called active. Another 15% or so got no clear call; they are omitted. Many of the other results were omitted from the sample, so actives are more common in it than they were. Values without a mark were called inactive. Calls come from the whole dose curve; as a rule, active = well fitted activation curve with a large enough effect; inconclusive = small, poorly fitted or top-dose-only effect; inactive = no such curve, though single readings can be large or run the other way.

assay: A quantitative high throughput screen for small molecules that induce DNA re-replication in MCF 10a normal breast cells.; note: nearly all actives have a fitted effect of over 50% in size; for activity, positive = re-replication: % of control where 0% means no effect; conditions: MCF 10A DNA re-replication, Hoechst nuclear intensity, 48 h; series mostly up to 46.1 µM; activity, positive = re-replication: at the top concentration
Potency is the fitted concentration of half-maximal effect.

Row | Compound | activity, positive = re-replication | Potency
1 | Cc1oc2c(F)c(F)c(F)c(F)c2c1S(=O)(=O)Nc1cccc(C(F)(F)F)c1 |  | 16.4 µM (active)
2 | COc1cc(/C=C/C(=O)OCC(=O)NC2CC2)cc(OC)c1OC | -2.1% | 
3 | O=C1Nc2c(Br)cc(Br)cc2C1(O)N1CCOCC1 (stereo not given) |  | 8.2 µM (active)
4 | CCC1(C)Cc2c(sc3nc(SC)nc(N)c23)CO1 (stereo not given) | -0.174% | 
5 | Cc1cc(N2CCN(c3ccccc3)CC2)nc(N2CCOCC2)n1 | 11.3% | 
6 | COc1ccccc1CNC(=O)COC(=O)c1cccs1 | -5.75% | 
7 | CCC(=O)Nc1ccc(C(=O)Nc2ccc3c(c2)C(=O)N(CC2CCCO2)C3=O)cc1 (stereo not given) | 3.25% | 
8 | COc1ccc(C(=O)Nc2cccc(S(C)(=O)=O)c2)cc1 | 15.3% | 
9 | Cc1cccc(C)c1NC(=O)COC(=O)c1c(C)nn(-c2ccccc2)c1C | -7.91% | 
10 | Cc1nn(Cc2ccccc2)c(C)c1C(=O)NCCN1C(=O)S/C(=C\c2ccc(F)cc2)C1=O | 5.89% | 
11 | Cc1ccccc1N1CCN(S(=O)(=O)c2ccc3ccccc3c2)CC1 | 17.8% | 
12 | O=C(Nc1ccccc1)Oc1cccc2cccnc12 |  | 4.11 µM (active)
13 | CCn1c(=S)[nH]c2sc3c(c2c1=O)CCCCC3 | 7.93% | 
14 | CN(c1ccc2nc3ccccc3c(=O)n2n1)C1CCCCC1 | -2.71% | 
15 | Cc1csc(SCC(=O)N(c2ccccc2)C(C)C)n1 | 15.8% | 
16 | Cc1cc(C)n(-c2ccc(Cl)c(C(=O)O)n2)n1 | 3.83% | 
17 | CCOc1cc(/C=C(\C#N)c2nc(-c3cccs3)c(NC(C)=O)s2)ccc1O |  | 5.8 µM (active)
18 | CSc1ncccc1C(=O)NC1CCCCCC1 | 1.92% | 
19 | COc1cccc(CNC(=O)CN2C(=O)NC(Cc3ccccc3)(c3ccccc3)C2=O)c1 (stereo not given) | -0.149% | 
20 | Oc1[nH]c2ccccc2c1N=Nc1c(F)c(F)c(F)c(F)c1F | 4.82% | 
21 | CC(C)(C)OC(=O)NCCCCCNC(=O)c1[nH]cnc1C(=O)Nc1nccs1 | 11.1% | 
22 | Cc1ccc(C(=O)Nc2ccn(C)n2)cc1 | -0.0546% | 
23 | CCOC(=O)C1=C(C)Nc2sc(C(=O)c3ccc(Br)cc3)c(N)c2C1c1ccc(C(=O)OC)cc1 (stereo not given) |  | 2.91 µM (active)
24 | COC(=O)c1cc(-c2cccs2)nc2ccccc12 | -1.79% | 
25 | Cc1cc(C)nc(N/N=C/c2ccc([N+](=O)[O-])o2)n1 | -1.22% | 

Row | Compound | activity, positive = re-replication | Potency
26 | CCOC(=O)C(=CNc1cccc(C)n1)C(=O)OCC | 2.73% | 
27 | CCn1c(=O)cc(OCC(=O)NCCCN2CCN(c3cccc(Cl)c3)CC2)c2ccccc21 | 19.6% | 
28 | COc1ccc(Cc2nnc(N/N=C/c3ccccc3O)[nH]c2=O)cc1OC |  | 10.3 µM (active)
29 | O=C(Nc1ccc(CN2CCOCC2)cc1)c1cc(Cl)ccc1Cl | 14.9% | 
30 | COC(C[C@@H]1O[C@@H]1C(=O)[C@H](C)OCc1ccccc1)OC | -8.59% | 
31 | Cc1ccc(OCCNC(=O)CN2C(=O)NC3(CCCC3)C2=O)cc1 | 11.1% | 
32 | Cn1nc(-c2ccccc2)c(CO)c1Sc1ccccc1 | 2.31% | 
33 | CCOC(=O)c1c(C)[nH]c2c1-c1ccccc1C(=O)C2=O |  | 1.3 µM (active)
34 | COc1ccc(N2CCN(C(C)=C3C(=O)c4ccccc4C3=O)CC2)cc1 | -6.44% | 
35 | O=c1oc2ccccc2cc1-c1csc(Nc2ccc(O)cc2)n1 |  | 14.6 µM (active)
36 | CN(C(=O)c1cccc(NC(=O)Cc2ccc(NC(=O)C3CCN(C(=O)C4CCCCC4)CC3)cc2)c1)C1CCC1 | -2.91% | 
37 | C=CC1=C(C(=O)O)N2C(=O)[C@@H](NC(=O)/C(=N\OCC(=O)O)c3csc(N)n3)[C@H]2SC1 | 0.954% | 
38 | Cc1cc([N+](=O)[O-])c(=O)[nH]c1C | -1.26% | 
39 | C/C=C/c1ccc(OCC(=O)NNC(=O)CN(C)S(=O)(=O)c2ccc(C)cc2)c(OC)c1 | -3.34% | 
40 | O=C1CCC/C=C\C[C@@H](CC(=O)N(CCO)Cc2ccccc2)C(=O)NCCO1 | -0.188% | 
41 | O=S1(=O)CSCS(=O)(=O)C1 | -2.53% | 
42 | Fc1ccccc1COc1cccc2cccnc12 | 16.7% | 
43 | COc1ccc(C)cc1S(=O)(=O)N1CCN(S(=O)(=O)c2cc(C(=O)O)ccc2C)CC1 | 5.98% | 
44 | COC(=O)[C@]1(Cc2ccccc2)N[C@H](CN(C)S(=O)(=O)c2ccc(F)cc2)[C@@H]2C(=O)N(Cc3ccccc3)C(=O)[C@@H]21 | 4.15% | 
45 | Cc1noc(C)c1S(=O)(=O)N(C)C[C@H]1Oc2ccc(NC(=O)C3CC3)cc2C(=O)N([C@H](C)CO)C[C@@H]1C | -4.09% | 
46 | O=C1NC(c2ccncc2)Nc2sc3c(c21)CCCC3 (stereo not given) | 11.3% | 
47 | CCOc1cc(NS(=O)(=O)c2ccc(OC)cc2)c(OCC)cc1NC(C)=O | 12.6% | 
48 | CCOc1ccccc1Nc1nnc(SCC(=O)NCC2CCCO2)s1 (stereo not given) | 4.59% | 
49 | Cc1ccc(C(C)C)cc1OCC(=O)Nc1ccccc1N1CCCC1 |  | 20.6 µM (active)
50 | Cc1cc(N2CCN(S(=O)(=O)c3ccc(C)c(C)c3)CC2)c2ccccc2n1 |  | 10.3 µM (active)
